FH mod: Identification of activators of human fumarate hydratase by quantitative high-throughput screening. Fumarate hydratase, mitochondrial (Homo sapiens), P07954. FH coupled MDH/diaphorase resazurin fluorescence, 15 min. Potency, µM (highest dose often 79.9 µM), inactives show at the top dose activity change, negative = inhibition, usual class: inhibitors. hit rate 0.22% among 54,000; also: potency is read from the fitted curve at half-maximal effect; % is scaled to controls: 0 for no effect and ±100 for the full control effect; the screen sought activators but most active calls are inhibition curves; nearly all actives have a fitted effect of over 45% in size
Target sequence (P07954 whole entry, looked up): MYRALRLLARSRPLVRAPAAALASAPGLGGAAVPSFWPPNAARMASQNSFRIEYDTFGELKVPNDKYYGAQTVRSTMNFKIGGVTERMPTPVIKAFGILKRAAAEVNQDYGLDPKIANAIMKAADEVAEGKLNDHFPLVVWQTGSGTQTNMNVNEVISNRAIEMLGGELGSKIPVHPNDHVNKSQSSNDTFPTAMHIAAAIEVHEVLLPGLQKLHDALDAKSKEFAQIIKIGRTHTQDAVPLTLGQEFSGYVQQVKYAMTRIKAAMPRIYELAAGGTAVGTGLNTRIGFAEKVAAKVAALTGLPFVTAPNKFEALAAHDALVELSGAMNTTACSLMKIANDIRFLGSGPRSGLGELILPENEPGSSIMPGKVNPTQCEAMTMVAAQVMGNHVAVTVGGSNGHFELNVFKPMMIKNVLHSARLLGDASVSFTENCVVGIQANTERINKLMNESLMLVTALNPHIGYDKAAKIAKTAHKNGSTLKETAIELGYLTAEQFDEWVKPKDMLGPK
NTMT1 inh: NTMT1 methyltransferase inhibition | Q9BV86 | NTMT1 MTase-Glo SAH luminescence, purified enzyme | Potency, µM (highest dose often 114 µM), without a hit: top-dose activity change, negative = inhibition, hits mostly inhibitors | hit rate 2.5% among 59,000;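 also: potency is read from the fitted curve at half-maximal effect; plate controls were DMSO vehicle for no effect and no enzyme for full effect; nearly all actives have a fitted effect of over 65% in size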
Target sequence (Q9BV86 whole entry, looked up): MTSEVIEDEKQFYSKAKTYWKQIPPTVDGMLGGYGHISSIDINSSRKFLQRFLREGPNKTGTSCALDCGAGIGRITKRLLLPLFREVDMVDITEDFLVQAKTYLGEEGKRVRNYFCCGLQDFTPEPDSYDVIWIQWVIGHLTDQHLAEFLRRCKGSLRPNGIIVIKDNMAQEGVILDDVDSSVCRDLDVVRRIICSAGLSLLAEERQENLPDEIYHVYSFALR
p53null 39C kill: kills p53 null cells at the nonpermissive temperature | H1299 p53-null (neo) cells, 39C, ATPlite viability, 24 h | Potency, µM (titrated, usually from 46.1 µM), inactives show at the top dose activity, negative = cell killing, hits mostly cytotoxic | hit rate 0.97% among 55,000 | AID 904;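 also: potency is read from the fitted curve at half-maximal effect; 0% = DMSO only and -100% = full killing by 100 µM tamoxifen; nearly all actives have a fitted effect of over 50% in size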
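Concentration-response (up to 46 uM) was run for 24 h at the nonpermissive 39C on H1299-p53A138V or H1299-neo cells. ATP content was measured with ATPlite luminescence. AC50 values were Hill-modeled after normalizing between DMSO and 100 uM tamoxifen killing.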
GALC G270D up: raises human GALC G270D mutant activity in cells; P54803; 145M-Twi-hGALC-G270D cells (Twitcher mouse brain line with human GALC G270D), HMU-beta-Gal fluorescence, 48 h; Potency, µM (series often up to 57.5 µM), actives largely listed as activators; hit rate 0.1% among 45,000; also: potency is read from the fitted curve at half-maximal effect; 0% is about no effect; nearly all actives have a fitted effect of over 65% in size
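Live 145M-Twi cells (Twitcher mouse brain-derived, GALC-null) stably expressing human GALC-G270D, with a wild-type GALC line, were compound-treated. Residual GALC activity was then read as fluorescence from 0.1 mM final HMU-β-gal at pH 5.2; higher signal means activation.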
p53null 32C kill: p53 null cell cytotoxicity, permissive temperature. H1299-neo p53 null cells, ATP luminescence, 24 h, 32C. Potency, µM (top dose mostly 46.1 µM), for inactives: top-dose activity change, negative = cytotoxicity, actives largely listed as cytotoxic. hit rate 0.62% among 55,000. AID 903;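 also: potency is read from the fitted curve at half-maximal effect; 0% = DMSO only and -100% = full killing by 100 µM tamoxifen; nearly all actives have a fitted effect of over 55% in size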
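H1299-neo (p53-null) cells, 600/well, were pre-incubated overnight at 37C, then exposed to compounds at up to 46 uM for 24 hr at 32C. Viability was measured as ATP content by luminescence, and AC50 values came from Hill fits.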
CLK4 inh-1: CLK4 kinase inhibition, SAR round 2 | shares compounds with NTMT1 inh | recombinant Clk4, Kinase-Glo ATP luminescence, 4.5 h | Potency, µM (top dose mostly 76.9 µM), without a hit: at the top dose activity, negative = inhibition, usual class: inhibitors | hit rate 90% among 90
CLK4 inh-2: inhibitors of human CLK4 kinase, SAR round 2. Potency, µM, hits mostly inhibitors. Reaction Biology kinase assay, 10 uM ATP. shares compounds with NTMT1 inh. AID 504421. hit rate 100% among 65; calls by dose curve
DYRK1A inh: blocks human DYRK1A kinase in radiometric assay; hit rate 90% among 65; Reaction Biology kinase assay, 10 uM ATP; shares compounds with NTMT1 inh; AID 504424; Potency, µM, hits mostly inhibitors;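 active = compounds that showed inhibition of Dyrk1a and received a fitted potency; inactive = compounds that showed no inhibition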
CLK2 inh: CLK2 kinase inhibition. shares compounds with NTMT1 inh. Reaction Biology kinase assay, 10 uM ATP. Potency, µM, hits mostly inhibitors. hit rate 90% among 65;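 active = compound that inhibits Clk2 kinase in the dose series, with an IC50 potency reported; inactive = no inhibition seen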
CLK3 RBC: blocks human CLK3 kinase activity | recombinant CLK3 kinase assay, 10 uM ATP | Potency, µM, actives largely listed as inhibitors | AID 504428 | shares compounds with NTMT1 inh | hit rate 40% among 65;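 active = compounds that inhibited Clk3 enough in the ten-dose series to give a half-maximal potency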
DYRK1B inh: blocks human DYRK1B kinase activity | shares compounds with NTMT1 inh | Recombinant Dyrk1b kinase assay, 10 uM ATP | Potency, µM, hits mostly inhibitors | hit rate 80% among 65;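 active = compounds whose dose response shows an inhibitor phenotype against the kinase Dyrk1b; inactive = compounds showing no inhibitor phenotype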
CLK1 RBC: blocks human CLK1 kinase activity. shares compounds with NTMT1 inh. recombinant Clk1 kinase assay, 10 uM ATP. Potency, µM, most hits filed as inhibitors. hit rate 90% among 65. AID 504430;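 active = compounds that block the splicing kinase Clk1 enough to give a fitted half-inhibition concentration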
Sfp qHTS opt: inhibits purified B. subtilis Sfp PPTase. shares compounds with NTMT1 inh. purified Sfp PPTase enzyme activity, qHTS. Potency, µM (top dose mostly 114 µM), for inactives: at the highest dose activity change, negative = inhibition, usual class: inhibitors. hit rate 78% among 230
Bsub HM489 growth: Sfp PPTase inhibitors: growth inhibition of B. subtilis HM489. shares compounds with NTMT1 inh. B. subtilis HM489 (acpS-) growth, BacTiter-Glo, 5 h. Potency, µM (titrated, usually from 114 µM), for the others: at the top dose activity change, negative = inhibition, hits mostly inhibitors. hit rate 50% among 220
Sfp PPTase gel: inhibitors of Bacillus subtilis Sfp PPTase, gel-based followup. AID 540355. hit rate 54% among 220. Potency, µM (titrated, usually from 250 µM), without a hit: at the highest dose activity change, negative = inhibition, actives largely listed as inhibitors. shares compounds with NTMT1 inh. purified Sfp PPTase, gel-based product detection
Sfp SAR2: inhibitors of Bacillus subtilis Sfp PPTase, SAR round 2; shares compounds with NTMT1 inh; hit rate 87% among 230; purified Sfp enzyme, PPTase activity, qHTS; AID 602370; Potency, µM (series often up to 57.1 µM), for the others: top-dose activity change, negative = inhibition, most hits filed as inhibitors
HSD17B4 counter: HSD17B4 (human) inhibition, HPGD counter-screen; shares compounds with NTMT1 inh; hit rate 10% among 230; Potency, µM (top dose mostly 57.1 µM), for inactives: at the top dose activity change, negative = inhibition, hits mostly inhibitors; AID 743187; purified HSD17B4, estradiol/NAD+, NADH fluorescence
ALDH1A1 counter: ALDH1A1 (human) inhibition, HPGD counter-screen; hit rate 93% among 230; recombinant ALDH1A1, NADH fluorescence, propionaldehyde/NAD+; AID 743195; shares compounds with NTMT1 inh; Potency, µM (doses to about 57.1 µM), inactives show top-dose activity change, negative = inhibition, actives largely listed as inhibitors
NNMT inh: blocks human NNMT methyltransferase; shares compounds with NTMT1 inh; NNMT MTase-Glo luminescence, SAH detection; Potency, µM (titrated, usually from 57.1 µM), without a hit: top-dose activity, negative = inhibition, most hits filed as inhibitors; hit rate 10% among 120; AID 1645878
An asterisk follows results filed as active; i = inactive; ? = inconclusive; . = no result shown; ! = not active in a repeat; [ ] = remark or other dose. The full list was thinned out, with hits kept by preference. Unless noted, calls follow the shape of the dose curve; as a rule, active = well fitted curve in the direction sought with a large enough effect; inconclusive = small, poorly fitted or top-dose-only effect, or another doubt; inactive = no such curve, though single readings can be large; an effect the other way counts as inactive or inconclusive.

SMILES | FH mod | NTMT1 inh | p53null 39C kill | GALC G270D up | p53null 32C kill | others
COc1cccc(NS(=O)(=O)c2ccc(C)cc2)c1C(=O)Nc1nc(-c2ccccc2)cs1 | . | 38% | . | . | .
COC(=O)c1cc2c(C(F)(F)F)cc(-c3ccccc3)cc2n1O | -21% | -3%[57.5 µM] | . | . | .
Cc1cc(C)nc(NC(=S)N2CCN(C3=Nc4ccccc4Oc4ccccc43)CC2)c1 | . | 50µM* | . | . | . | Sfp qHTS opt=3.3µM*;Bsub HM489 growth=?;Sfp PPTase gel=?;Sfp SAR2=5.1µM*;HSD17B4 counter=-17%;ALDH1A1 counter=24µM*
FC(F)(F)c1ccccc1-c1nccc(NCc2ccc(-c3cccnc3)cc2)n1 | . | 16% | . | . | .
Cc1cc(C)nc(NC(=S)N2CCN(c3ccc(N4CCCC4)nn3)CC2)c1 | . | ? | . | . | . | Sfp qHTS opt=?;Bsub HM489 growth=?;Sfp PPTase gel=13µM*;Sfp SAR2=5.8µM*;HSD17B4 counter=27µM*;ALDH1A1 counter=19µM*
COc1ccc(/C=C/c2nc(C#N)c(N3CCN(c4ccccc4)CC3)o2)cc1OC | -2% | -3% | -3% | ? | -5%
c1coc(CNc2ncnc3ccc(-c4ccc5c(c4)OCO5)cc23)c1 | . | . | . | . | . | CLK4 inh-1=0.037µM*;CLK4 inh-2=0.079*;DYRK1A inh=0.084µM*;CLK2 inh=0.3µM*;CLK3 RBC=2.6µM*;DYRK1B inh=0.53µM*;CLK1 RBC=0.19µM*
Cc1cc(C)nc(NC(=S)N2CCN(c3ccc(NS(C)(=O)=O)nn3)CC2)c1 | . | -26%[57.5 µM] | . | . | . | Sfp qHTS opt=?;Bsub HM489 growth=0%;Sfp PPTase gel=?;Sfp SAR2=4.6µM*;HSD17B4 counter=-21%;ALDH1A1 counter=24µM*
Cc1cc(C)nc(NC(=S)N2CCN(c3ccccn3)CC2)c1 | . | ? | . | . | . | Sfp qHTS opt=3.7µM*!;Bsub HM489 growth=?;Sfp PPTase gel=32µM*!;Sfp SAR2=16µM*;HSD17B4 counter=-21%;ALDH1A1 counter=27µM*
Cc1cc(C)nc(NC(=S)N2CCN(c3cncs3)CC2)c1 | . | ? | . | . | . | Sfp qHTS opt=7.4µM*;Bsub HM489 growth=25%;Sfp PPTase gel=16µM*;Sfp SAR2=4.6µM*;HSD17B4 counter=-18%;ALDH1A1 counter=24µM*
Cc1ccc(NC(=O)N2CCN(c3nc(N)nc4sc(-c5cccnc5)nc34)CC2)cc1 | -18% | -2%[57.5 µM] | . | . | . | NNMT inh=15%
Cc1ccccc1C(=O)N1CCc2cc(-c3nc(NC(=O)Cc4ccccc4)sc3C)ccc21 | . | 23% | . | . | .
CC(C)NCC(O)COc1cccc2ccccc12 (configuration not stated) | -9%[53.3 µM] | . | . | . | .
Cc1nnc(-c2cnn(C)c2N)n1CCc1ccccc1 | . | 3% | . | . | .
C=C(C(=O)O)C1CCC(C)C2CCC(=O)OC2(C)C1 (configuration not stated) | 3% | -1%[57.5 µM] | . | . | .
Cc1ccc(OCCn2c(CCNC(=O)c3ccccc3F)nc3ccccc32)cc1 | . | 14% | . | . | .
CC(=O)c1ccc(NC(=O)c2nc(-c3ccccc3)n(-c3ccccc3)n2)cc1 | -30% | 0% | ? | i | 4%
COc1c/c(=C2\C=c3ccccc3=N2)[nH]/c1=C/c1[nH]c(C)cc1C | . | . | . | . | . | NNMT inh=?
